# Screening results (PubChem BioAssay)
# In the library only some 19% were active in any assay of this set; here they are far more common.
# BCR signal inh – qHTS Assay to Find Inhibitors of Chronic Active B-Cell Receptor Signaling; ABC-DLBCL IkBa-CBG/CBR reporter, luminescence ratio, 4 h; Potency, µM (titrated, usually from 46.1 µM), inactives show at the highest dose activity change, negative = inhibition, hits mostly inhibitors; hit rate 0.05% among 340,000; AID 493014, 2011; active = well fitted inhibition curve with a large enough effect in the signal ratio, with a control signal flat, not every such curve was filed as active; inconclusive = small, poorly fitted or top-dose-only effect, or effect the other way, or a change in a side signal; the % refers to the signal ratio;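 note: potency is the fitted concentration of half-maximal effect; plate controls were basal doxycycline-induced cells for no effect and cells given 10 µM MG132 for full effect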
#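 TMD8 human ABC-DLBCL cells with doxycycline-inducible IκBα–green luciferase fusion and unfused red luciferase, in 0.5% FBS medium; compounds up to 46 uM, 4 h at 37C. Green/red luminescence ratio, filter-overlap corrected, fitted to concentration-response curves.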
# SW480 rereplic – A quantitative high throughput screen for small molecules that induce DNA re-replication in SW480 colon adenocarcinoma cells; SW480 DNA re-replication, Hoechst DNA content imaging, 48 h; Potency, µM (doses to about 46.1 µM), without a hit: at the top dose re-replication activation, actives largely listed as activators; hit rate 1.8% among 340,000; AID 624297, 2012; note: potency is the fitted concentration of half-maximal effect; % of control where 0% means no effect; nearly all actives have a fitted effect of over 55% in size
#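 Cells (250 per well) received 23 nL compound or DMSO by pin tool and were kept 48 hr at 37 C, 5% CO2. Nuclei were then stained with Hoechst for 40 min and scanned for DNA content.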
# DT40 TDP1 CPT – qHTS for Inhibitors of human tyrosyl-DNA phosphodiesterase 1 (TDP1): qHTS in cells in presence of CPT; Potency, µM (highest dose often 46.2 µM), without a hit: at the top dose activity change, negative = growth inhibition, usual class: inhibitors; chicken DT40 Tdp1-/-;hTDP1 cells + 20 nM CPT, ATP luminescence, 48 h; hit rate 12% among 420,000; note: potency is the fitted concentration of half-maximal effect; % is set by controls: 0 for no effect and ±100 for the full control effect; nearly all actives have a fitted effect of over 55% in size
#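 Chicken DT40 Tdp1-/- cells complemented with human TDP1, 400 cells/well, exposed to compounds plus 20 nM camptothecin for at least 48 h at 37 C; viability read as ATP content by CellTiter-Glo luminescence.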
# MCF10A rereplic – A quantitative high throughput screen for small molecules that induce DNA re-replication in MCF 10a normal breast cells; hit rate 2.9% among 350,000; MCF 10A DNA re-replication, Hoechst nuclear intensity, 48 h; Potency, µM (titrated, usually from 46.1 µM), for the others: top-dose activity, positive = re-replication, actives largely listed as activators; note: potency is the fitted concentration of half-maximal effect; % of control where 0% means no effect; nearly all actives have a fitted effect of over 50% in size
# IL1B secr inh – qHTS for Inhibitors of Inflammasome Signaling: IL-1-beta AlphaLISA Primary Screen; THP-1 LPS/ATP IL-1B secretion, AlphaLISA, 16 h; active compounds read low; AID 743279, 2014; activity change, % at 57.5 µM; hit rate 4.7% among 360,000; in the data active = activity change below about -50%; inconclusive = mostly about -30% to -49%; note: % is set by controls: 0 for no effect and ±100 for the full control effect
#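 THP-1 cells pretreated 1 hr with compounds (up to 57.5 uM final), then stimulated with LPS (250 ng/mL final) plus ATP (1.25 mM final); secreted IL-1B measured by AlphaLISA after 16 hr, decreased signal indicating inhibition.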
# DT40 TDP1 no CPT – qHTS for Inhibitors of human tyrosyl-DNA phosphodiesterase 1 (TDP1): qHTS in cells in absence of CPT | AID 686978, 2013 | Potency, µM (series often up to 46.2 µM), without a hit: at the highest dose activity change, negative = growth inhibition, hits mostly inhibitors | hit rate 15% among 420,000 | DT40 Tdp1-/- hTDP1 cells, no CPT, ATP luminescence, 48 h; note: potency is the fitted concentration of half-maximal effect; % is set by controls: 0 for no effect and ±100 for the full control effect; nearly all actives have a fitted effect of over 55% in size
#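 Luminescent ATP content (CellTiter-Glo) served as the growth readout. Knockout chicken DT40 cells expressing human TDP1 were exposed to compounds without camptothecin for a minimum 48 hr at 37 °C.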
# Starred values were filed as active, the others as inactive; ? = inconclusive; . = no result given; [ ] = dose if it differs, or a comment. Unless noted, calls come from the whole dose curve; as a rule, active = well fitted curve in the direction sought with a large enough effect; inconclusive = small, poorly fitted or top-dose-only effect, or another doubt; inactive = no such curve, though single readings can be large; an effect the other way counts as inactive or inconclusive.
SMILES,BCR signal inh,SW480 rereplic,DT40 TDP1 CPT,MCF10A rereplic,IL1B secr inh,DT40 TDP1 no CPT
O=S(=O)(c1ccc(SCc2ccc(Cl)cc2)nc1)N1CCCC1,3%,-12%,?,8%,-3,15µM*
COc1cccc(NC(=O)c2cc(Cl)nnc2Cl)c1,?,?,0.52µM*,?,-92*,8.2µM*
CCNC(=O)C(=O)N/N=C/c1cc([N+](=O)[O-])ccc1O,5%,33%,15µM*,?,0,?
CC(N)(C(=O)O)c1ccc(P(=O)(O)O)cc1 (configuration not stated),.,.,-8%,.,.,-27%
COc1ccc(CCNC(=O)c2cc3ccc(Cl)cc3nc2N)cc1,.,.,?,.,0,5.8µM*
CCOc1ccc(/C=N/NC(=O)c2ccccc2NC(=O)c2ccc(OC)cc2)cc1,?,12%,?,1%,18,?
CC(C)N(Cc1ccccc1)C(=O)COC(=O)/C=C/c1cnc2ccccc2n1,?,-1%,6%,?,-201*,-26%
CC(C)(C)CC(=O)NC(=S)NCCc1ccccc1,?,10µM*,-5%,?,49,-27%
O=C(Cc1ccccc1F)Nc1ccc(S(=O)(=O)N2CCCC2)cc1,-8%,?,?,7%,-51*,1%
CC1CCN(S(=O)(=O)c2ccc(NC(=O)CN3CCCCCC3)cc2)CC1,9%,?,?,?,-50*,?
C=CCNC(=O)c1onc(CSc2cc(C)cc(C)c2)c1C(=O)NCC=C,?,9%,?,?,-104*,18µM*
COc1ccc(Cl)cc1NC(=O)CSc1nc2sccc2c(=O)[nH]1,?,-5%,-28%,21µM*,54,?
O=C(c1cn(-c2ccccc2)nc1-c1ccc(Br)cc1)N1CCOCC1,-12%,23µM*,-6%,5%,24,-18%
CCc1ccc(S(=O)(=O)c2cn(CC)c3cc(N4CCOCC4)c(F)cc3c2=O)cc1,.,.,15µM*,.,.,?
CCN=c1scc(C)n1/N=C/c1cc(Br)c(O)c(Br)c1,6%,-3%,?,21µM*,-10,?
CN(C(=O)C1CCN(S(=O)(=O)c2ccccc2)CC1)c1c(N)n(Cc2ccccc2)c(=O)[nH]c1=O,-3%,0%,-27%,0%,5,-1%
OC(Br)C(O)C(O)N1CCCc2ccccc21 (configuration not stated),.,.,-2%,.,.,-7%
CCOC(=O)c1cc(-c2ccc(F)cc2)n(CCC(=O)NCc2ccc(C)cc2)c1C,?,.,?,.,.,21µM*
O=C(NCc1cccs1)c1ccncc1,?,-12%,4%,-2%,1,6%
O=C(CCC1CCCNC1)c1ccccc1 (configuration not stated),6%,.,.,.,.,.
COc1cccc(C(=O)Nc2cc(S(=O)(=O)N3CCOCC3)ccc2N2CCOCC2)c1,.,-19%,-4%,-3%,0,-6%
COc1ccc(-c2nc3ccccc3nc2-c2ccc(OC)cc2)cc1,?,?,-22%,?,-7,-23%
COc1ccc(CCNC(=O)CCc2c(C)c3cc4c(C)c(C)oc4cc3oc2=O)cc1,.,.,10µM*,.,.,21µM*
OCCN1CCN(c2nc(-c3ccccc3)nc3c2oc2ccccc23)CC1,?,?,?,?,.,16µM*
O=c1ccn(C2CCCO2)c(=O)[nH]1 (configuration not stated),.,-4%,-29%,-4%,-1,15µM*
SMILES,BCR signal inh,SW480 rereplic,DT40 TDP1 CPT,MCF10A rereplic,IL1B secr inh,DT40 TDP1 no CPT
CCCS(=O)(=O)N1CCc2ccc(NC(=O)C3CCCO3)cc2C1 (configuration not stated),0%,-6%,?,10%,4,?
OC[C@@H]1CN(Cc2ccc3c(c2)OCO3)C[C@H](n2cnc3c(NC4CCC4)ncnc32)O1,.,.,?,.,14,?
OC(c1ccc(F)c(F)c1)c1ncc(-c2ccc(F)cc2)[nH]1 (configuration not stated),.,.,?,.,3,-14%
COc1ccc(OC)c([N+](=O)[O-])c1C(N)=O,0%,-3%,6%,0%,12,6%
Cc1c(O)ccc2c1OC(C)(C)CC2,.,.,5.6µM*,.,.,4µM*
COc1ccccc1N1C(=O)S/C(=C\c2cc(C)n(C)c2C)C1=O,-29%,-5%,?,?,-6,?
COCc1c(C(=O)N2CCN(C3CCCC3)CC2)cnn1-c1nccc(-c2cc(C)sc2C)n1,.,.,5%[9.04 µM],.,.,-17%
O=C1/C(=C/c2cccnc2)SC(=S)N1N1CCOCC1,4%,-3%,?,1%,26,-27%
CCc1ccc(NC(=O)CSc2nc(-c3ccccc3Cl)nc3c2Cc2c(CO)cnc(C)c2O3)cc1,.,.,?,.,.,1%
COc1ccc(C(=O)N/N=C/c2ccc(OC)c(CN3CCN(c4ccc(F)cc4)CC3)c2)cc1,-9%,0%,?,-1%,-5,?
C[C@]12c3[nH]c4cc(-c5ccco5)ccc4c3CCN1C(=O)[C@@H](CC(=O)NCc1ccco1)C[C@@H]2C(=O)N1CCOCC1,-1%,-6%,?,1%,-8,?
CCOc1cc(/C=C2/C(=O)ON=C2C)cc(Br)c1O,4%,-3%,?,0%,0,?
CCCC(O)(c1ccc(Cl)cc1)C(CN1CCOCC1)c1ccccc1 (configuration not stated),-3%,3%,?,-5%,37,?
O=C(NCCCN1CCCC1=O)c1cn(-c2ccccc2)nc1-c1ccccc1,?,-2%,-11%,1%,8,-24%
Cc1cccc(C)c1NC(=O)c1sccc1SCC#N,1%,0%,11µM*,-3%,7,?
COc1ccc(N2CCN(C(=O)c3ccc(Oc4ccc(C(F)(F)F)cn4)cc3)CC2)cc1,3%,1%,?,5%,-3,23µM*
Cc1cc(C)c(C(N)=O)c(Nc2ccc(F)cc2)n1,0%,-3%,5%,0%,-4,-22%
CCN(CC)CCNCc1cc(Cl)ccc1OCc1ccccc1F,0%,5%,?,3%,-90*,?
